# Laboratory results from PubChem BioAssay AID1508600 (Functional Genomics Laboratory (NCATS/FGL), 2020).
# In all, about 53,000 sequences went through this assay and about 3,700 (7%) were called active.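 Rule for the calls: active = gene knockdowns whose robust z-score for IL-1 alpha signal is at least 2 or at most -2, so actives lie on both sides; inactive = the rest.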 Shown is part of a subset that was picked to be rich in actives.
# Experiment: Components of the Cytosolic LPS Sensing Pathway: Gene Identification via Genome-wide siRNA Screen
# Conditions: RAW264.7 macrophages, IL-1a HTRF, actives lie on both sides, screened at 100 nM (by protocol), cells primed 5 h with Pam3CSK4 first
# Source text: Non-canonical inflammasome activation by cytosolic LPS is a critical component of the host response to Gram-negative bacterial infection, however we lack a comprehensive understanding of the cellular processes that control this pathway. Here we describe a genome-wide siRNA screen to identify genes regulating the mouse macrophage IL-1 alpha response to cytosolic LPS.
# RAW264.7 cells were maintained in complete DMEM media, comprising DMEM with 4.5 g/L glucose, 10% FBS (Gemini Bio-Products, West Sacramento, CA), 2 mM Glutamine (Lonza) and 20 mM HEPES (Lonza), hereafter complete DMEM.
# The RNAi screen was conducted in 384-well format using the Ambion Silencer Mouse Genome siRNA Library (#4391425), which consists of three unique, nonoverlapping, nonpooled siRNAs for each of 17,000 gene targets. siRNA reagents ([…]) were stamped into 384-well white flat-bottom microplates (Corning, 3570) using a Velocity11 VPrep liquid handling system (Agilent) integrated into a BioCel robotic platform (Agilent) in columns 1-22, leaving columns 23-24 empty for negative (Ambion, Negative control #1) and positive (mouse Casp4) controls, respectively. The median value of each plate's negative control column was used to normalize sample wells, and the positive control was used to assess transfection efficiency and assay performance.
# Lipofectamine RNAiMAX Transfection Reagent ([…]; Invitrogen) was added in […] serum-free, antibiotic-free media to plate wells using a Thermo Scientific Matrix WellMate and Microplate Stacker. Plates were incubated for 45 min at room temperature to allow for the sufficient formation of siRNA-lipid complexes. Cells were seeded at a density of 1x10^4 cells per well in 20 microL media containing 20% (vol/vol) FBS without antibiotics. The final concentration of siRNA in each well was 100 nM. Cells were cultured for 48h at 37 degrees C in 5% CO2 before addition of […] of TLR ligand Pam3CSK4 for 5 hours. The medium was then removed, replaced with […] growth media and cell were transfected with […] of LipidA and TransIT-TKO (Mirus) for 24 hour. At the end of the LipidA treatment, […] of supernatant was transferred to a 384 Greiner Bio-one non-binding low volume plate and […] of IL-1a HTRF reagent (Cisbio, 62MIL1APEH) was added and incubated at room temperature overnight. The plates were read on an EnVision plate reader (PerkinElmer). Cell viability was measured by adding 20ul Cell Titer Glo to the original plate and running a luminescence read on the EnVision. The quantified IL-1a signal for each siRNA gene-targeted well was divided by the median of the negative control wells and multiplied by 100 to achieve a negative control normalized value for each well/siRNA. This normalized value was then used to generate a robust z-score by first taking the log of each value and then by subtracting the median and dividing by the […].
row,Sequence,z-score
1,GGGAAAGGAAGUUGUUUUGTT against Epha2,0.878 (inactive)
2,GGCAAUCCCAUAGAGGCUGTT against Mief2,-2.64 (active)
3,GCCAUACUUCCCUACAAAATT against Kctd19,0.233 (inactive)
4,GGUUGACUCUACAAAAUACTT against Muc5b,-0.656 (inactive)
5,GCCUGGUUAAGGCAUGAUATT against Gm4884,2.63 (active)
6,GGAUUGCUUCACCACAUGUTT against Fes,2.44 (active)
7,UCACCCUGUUCGUAAUCAUTT against Olfr467,-0.17 (inactive)
8,GGGCAUAUUCAAACUUGUGTT against Elf2,-1.68 (inactive)
9,AUAACCUAACUCACAACAATT against Olfr304,-1.06 (inactive)
10,GGACUUUGUAACUAAUACCTT against Slco2b1,0.914 (inactive)
11,GCUAGGACUACAGCUGGGATT against Snrnp48,-2.56 (active)
12,GGGAUGUUUUGUUUUUAACTT against Mlc1,0.384 (inactive)
13,GGCCAUCCAAGCAUGAGUUTT against Rbfa,1.37 (inactive)
14,GCCGGAGUGCACAAUCAAATT against Rarres2,0.908 (inactive)
15,GGCAAGCUGAAGAUGAACATT against Ntn1,-1.14 (inactive)
16,GGGAAGAGAGACGAAAAAATT against Nufip1,1.13 (inactive)
17,GGAAAGAUCAUGGACAAGUTT against Dtna,2.06 (active)
18,GGACAAGAUGUUGAGUAUUTT against Plrg1,-2.23 (active)
19,GCAGAGAGAGCGUGAAUCCTT against AB124611,0.598 (inactive)
20,GGAACUACAACAGAAACGATT against Cep131,-1.42 (inactive)
21,GGCAUCCAGACAAGUGAUGTT against Zer1,0.699 (inactive)
22,GGAGAAGUUUAAGGAGAUUTT against Dnajb5,1.54 (inactive)

row,Sequence,z-score
1,GGACUAUCUUUAUGAUGUGTT against Ush1c,-0.164 (inactive)
2,GCCUAAAAACUCUAAAUCUTT against Mmut,-0.0189 (inactive)
3,GGAAGAAAAGGGAUAUCAGTT against Xirp1,0.253 (inactive)
4,GGUUGUUUCCAGUAUUCUGTT against Apc2,1.18 (inactive)
5,GCCUGUUCGGGAAUCUUACTT against Olfr297,2.42 (active)
6,GCAAGACGCACUGUUACUGTT against Fam214a,0.196 (inactive)
7,GGAGGUGGUACAAUACACCTT against Gsg1,2.86 (active)
8,GCAAUUCCUCUUUUAGUCCTT against Spag6l,-1.38 (inactive)
9,GGGAGCUAAGAAGAUUCAUTT against Mul1,0.89 (inactive)
10,GCUUCCUACAAUUAAUUCATT against Thap12,0.614 (inactive)
11,GCUCUGUUCACACGUUUAATT against Arhgap10,-0.898 (inactive)
12,GGAGACCAAAAUUUCUUGGTT against Sox9,0.0192 (inactive)
13,UCACAGUCAUCAUUGUUUCTT against Olfr825,-2.83 (active)
14,GGUAUACCAAGAAGCUAAGTT against Kctd14,-0.855 (inactive)
15,GGGCUUCAGAAAAUCCAGGTT against Dclre1a,-0.447 (inactive)
16,GCAUAAAGCACCCGGAGAGTT against Zbtb32,-1.53 (inactive)
17,GGCAUAGAAGAGAUGACAGTT against Fabp7,-2.18 (active)
18,GGUGGUCUCCUACAAUGCCTT against Olfr1451,2.3 (active)
19,CCACUUCUUUCCAUGAACUTT against Slc6a4,0.7 (inactive)
20,GCCCUCAUACCUACUAUGUTT against 4631405J19Rik,0.787 (inactive)
21,GGAUCAAGCCGAACAGUUCTT against Pigk,2.34 (active)
22,GGCUUUCUUCAGUUUUGUCTT against Slc33a1,-1.37 (inactive)

row,Sequence,z-score
1,GGUAUUGCUUUCACAUUAUTT against Efr3a,0.434 (inactive)
2,GGUCUUUAGCAAAUUGUUCTT against Lrrc6,2.02 (active)
3,GGACUGAGAACCAAAGCUGTT against D630044L22Rik,-3.15 (active)
4,GGGAUGGACAAGUUGUACUTT against Renbp,-0.101 (inactive)
5,GGUUUUCUUAAAAUAGGAGTT against Tat,-0.205 (inactive)
6,GCUAAAUUUCCCAUAGGAATT against Pmch,0.822 (inactive)
7,GCUCUUCCGCACUUUCAUUTT against H2al1m,1.37 (inactive)
8,GGAAUAUGCCCAAGUUUUUTT against Ctnna1,2.86 (active)
9,CCCAUGAUGCCAUCUUUAATT against 2410002F23Rik,-1.03 (inactive)
10,CCUAUCAGACUGUAAUAAGTT against Kdm2b,-0.404 (inactive)
11,GGAUCUCGGGAAAAAGUUGTT against Spesp1,0.185 (inactive)
12,CCGGGUCAUUAUCUAUCAATT against Puf60,-0.383 (inactive)
13,GCUAGAUAUCCGGAACCAATT against Ndufv3,-0.752 (inactive)
14,GGCUCUGUUCUCCACAUUGTT against Phf5a,-1.6 (inactive)
15,GGAAAGCAAAAAGUUUCAGTT against Fam118b,-1.14 (inactive)
16,CGUGGAAAAGCUAUGUGCGTT against Lif,-0.188 (inactive)
17,GAGUUCCAGUUUAUCCCUUTT against Klra1,-2.06 (active)
18,GCGGGUUUAUUGUCUAGAATT against Mfn2,0.669 (inactive)
19,GGAAUUAUCUGAGCCUGUGTT against Fam193b,-0.0725 (inactive)
20,GCAGUCCAAAAAAUUCGGUTT against Stox2,-2.15 (active)
21,GGGCGAUGAAGAAGAGAAATT against Smad1,-0.443 (inactive)
22,CCAAGGUACUACUGGGAGATT against Sval3,0.268 (inactive)

row,Sequence,z-score
1,CCUAAAGACGUGCAAUAUGTT against Zfp287,0.526 (inactive)
2,UUCAUUCAUAUGGACAGUUTT against Psg19,1.73 (inactive)
3,CGUAUGAGUGCAAUACUAATT against Pcmtd1,1.32 (inactive)
4,CGGACGAUUCGUGUCAAUUTT against Ppie,0.619 (inactive)
5,GGACUCAUGUUCAACACAGTT against Dimt1,-0.87 (inactive)
6,GGACCAUGGAUAUUUAAAGTT against Mafk,-0.297 (inactive)
7,GAAGGCCAAUGAUCGGGAGTT against Neurog3,-2.1 (active)
8,GGUAGAAGAAUUGUUUGUGTT against Tcp11l1,0.967 (inactive)
9,GCAGGAAGCCCAGUAAAGUTT against Figla,0.44 (inactive)
10,GGAUCAAGUGGCUGAUUUGTT against Ube2t,-0.457 (inactive)
11,GGAGAAUCUUCAACACUGGTT against Adprh,-0.951 (inactive)
12,GGAUGCAGCUAACAAUUACTT against Tuba8,1.05 (inactive)
13,GGUACUGUUGCGCUUUGCUTT against Ciao3,1.47 (inactive)
14,GGACCAACGUGCAGAAAUGTT against Metrn,-0.702 (inactive)
15,GCAAGACCCUUCGAGUGAATT against Nkd2,-1.2 (inactive)
16,GGAAUAUACCCUGAAACAUTT against Fam71d,0.0244 (inactive)
17,CCGGCAGACCUGUGACAUUTT against Rgs14,0.0166 (inactive)
18,GGGAGCGGAGCAAACAUAATT against Olfr1370,0.675 (inactive)
19,GGAGUUUGGUAAAAUUGACTT against Dhrs7,-1.7 (inactive)
20,GGAAGAUUCCGACUUUAUUTT against Irs4,0.69 (inactive)
21,GGAUAAUUUAAACAUGGGATT against Cd276,-1.08 (inactive)
22,GGAUUGAAGCAGGCAGCUUTT against Purb,-0.787 (inactive)

row,Sequence,z-score
1,GAUUGGCUUCAAUCUAGUCTT against Olfr713,0.701 (inactive)
2,GGGAUUGAGGGAGAUUUUCTT against Tedc2,-0.206 (inactive)
3,GGAAAGAUCACUCUUGCAUTT against Pon1,-0.58 (inactive)
4,GGAAAUUCGUGCAUGAAGATT against Sgsm2,-1.31 (inactive)
5,GGGAAGAAAUCCAAGAAGATT against Cnpy3,-0.836 (inactive)
6,GGCACAAGAGCAAAGGCUUTT against Gmppb,-0.575 (inactive)
7,GGAGAAAUGUCAGUGCGAUTT against Mlc1,0.431 (inactive)
8,CGGUGAUAGUGGAGUUUGUTT against Olfr266,0.542 (inactive)
9,GGAAAAGUCCCGUAUGGAGTT against Gcc1,-3.14 (active)
10,CGAGAAAAUGGAUUCUACCTT against Atp10d,0.314 (inactive)
11,GCCCAAACUCAAGCAAGUCTT against Trpm3,2.37 (active)
12,CCAUCAGUAUUCACAACAATT against Usp42,-3.12 (active)
13,GGCUACGUGAAGGAACAGUTT against Rps10,0.397 (inactive)
14,GGCAUGAGACAAGCUAGUCTT against Mrgpre,-0.463 (inactive)
15,GCUUGCUUCGCCUACAUUGTT against Slc46a3,-0.501 (inactive)
16,GGCUCAAGCUAUGAAGAGATT against Gstm4,-0.195 (inactive)
17,GGCAAAAGGGACAAAAACUTT against Gadd45a,-1.64 (inactive)
18,GGUUCUUUUAUGGAUGACATT against Prkaa2,-0.964 (inactive)
19,CGACCUACUUGGGAUGAUGTT against Pea15b,0.683 (inactive)
20,GGACCCUCUAGAUGACCAATT against Trem2,-1.09 (inactive)
